About 250 (12%) of roughly 2,000 compounds were called active. Shown is part of a subset that was picked to be rich in actives. Values without a mark were called inactive. Rule as the data show it: active = hERG blockade below about -20% or above about 20%; inactive = in between.
Each compound was assayed against Voltage-gated inwardly rectifying potassium channel KCNH2 (Homo sapiens) (UniProt Q12809) (assay: modulators of KCNH2 ion channel function, cellular (AID 376;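 also: 0% = buffer alone and 100% = reference blocker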)). Conditions: hERG-expressing cells, channel activity single-concentration screen; concentration not given here.
Sequence of Voltage-gated inwardly rectifying potassium channel KCNH2 (Homo sapiens) (Q12809 whole entry, looked up): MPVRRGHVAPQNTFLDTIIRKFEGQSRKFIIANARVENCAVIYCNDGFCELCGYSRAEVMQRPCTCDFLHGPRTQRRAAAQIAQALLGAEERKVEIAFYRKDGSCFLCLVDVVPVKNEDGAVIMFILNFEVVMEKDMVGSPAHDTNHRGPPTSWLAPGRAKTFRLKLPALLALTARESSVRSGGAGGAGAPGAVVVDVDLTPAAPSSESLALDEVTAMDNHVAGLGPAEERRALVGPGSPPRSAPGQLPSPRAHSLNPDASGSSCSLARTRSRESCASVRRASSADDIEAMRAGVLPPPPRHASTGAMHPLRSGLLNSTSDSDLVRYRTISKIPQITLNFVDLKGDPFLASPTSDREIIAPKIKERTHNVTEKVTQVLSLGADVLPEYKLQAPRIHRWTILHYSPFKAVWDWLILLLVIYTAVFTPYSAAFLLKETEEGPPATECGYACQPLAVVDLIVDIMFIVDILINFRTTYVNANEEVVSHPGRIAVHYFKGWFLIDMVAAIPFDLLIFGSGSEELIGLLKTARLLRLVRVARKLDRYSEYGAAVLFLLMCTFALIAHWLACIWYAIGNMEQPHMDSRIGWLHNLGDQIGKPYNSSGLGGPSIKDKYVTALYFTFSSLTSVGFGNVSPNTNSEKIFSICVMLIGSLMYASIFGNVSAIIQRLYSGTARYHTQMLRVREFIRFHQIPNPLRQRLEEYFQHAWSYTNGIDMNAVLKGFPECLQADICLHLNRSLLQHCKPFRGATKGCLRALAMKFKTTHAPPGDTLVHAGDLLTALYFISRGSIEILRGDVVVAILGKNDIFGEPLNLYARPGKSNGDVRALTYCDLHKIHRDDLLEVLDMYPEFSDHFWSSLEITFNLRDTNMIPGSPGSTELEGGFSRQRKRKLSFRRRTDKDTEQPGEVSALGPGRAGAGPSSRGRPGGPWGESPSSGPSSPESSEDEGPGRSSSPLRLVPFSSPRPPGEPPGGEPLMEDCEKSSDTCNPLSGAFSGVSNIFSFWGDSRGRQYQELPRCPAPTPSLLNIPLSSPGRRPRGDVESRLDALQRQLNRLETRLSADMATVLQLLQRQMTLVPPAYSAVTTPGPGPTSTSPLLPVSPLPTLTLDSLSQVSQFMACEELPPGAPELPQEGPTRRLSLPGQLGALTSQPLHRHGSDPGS

| SMILES | hERG blockade |
| --- | --- |
| CN(C)S(=O)(=O)c1ccc(Nc2ccc(O)c3c2C(=O)c2c([N+](=O)[O-])ccc(O)c2C3=O)cc1 | 64.1% (active) |
| CC1OC(O)C(O)C(O)C1O (stereo not given) | 8.47% |
| CCN(CC)CC[n+]1ccc2c(C)c3[nH]c4ccccc4c3c(C)c2c1 | 36.7% (active) |
| O=C1CN2CCN(CC2)CC(=O)Nc2ccc(cc2)S(=O)(=O)c2ccc(cc2)NC(=O)CN2CCN(CC2)CC(=O)Nc2ccc(cc2)S(=O)(=O)c2ccc(cc2)N1 | 6.34% |
| Cn1c(CC(O)c2nc3ccccc3n2C)nc2ccccc21 (stereo not given) | -5.68% |
| O=S(=O)(O)c1ccc(N=Nc2ccccc2)cc1 | -15.7% |
| COc1ccc(C=NNC(=O)O)cc1 | -2.22% |
| O=C(CC1(O)CCCCC1)OC1CCCC1 | -2.11% |
| O=C(Nc1ccc(-c2cn3ccccc3n2)cc1)c1cc(Br)ccc1O | 6.36% |
| CN1CCN(CC(=O)Nc2cccc3ccccc23)CC1 | 8.36% |
| N=C(CC(=O)Nc1ccccn1)c1ccccc1 | -21.8% (active) |
| CC(CCC(=O)O)C1CCC2C3CCC4CC(O)CCC4(C)C3CC(O)C12C (stereo not given) | 2.74% |
| COC1C=COC2(C)Oc3c(C)c(O)c4c(O)c(c(CN(C)C)c(O)c4c3C2=O)NC(=O)C(C)=CC=CC(C)C(O)C(C)C(O)C(C)C(OC(C)=O)C1C (stereo not given) | 16.3% |
| c1ccc2sc(SCSc3nc4ccccc4s3)nc2c1 | -7.22% |
| CC(C)C(C(=O)O)N1C(=O)c2ccccc2C1=O (stereo not given) | 5.91% |
| O=C(O)c1ccccc1C1c2ccccc2Oc2ccccc21 | 12.2% |
| Cc1ccc(S(=O)(=O)NCc2cccc([N+](=O)[O-])c2)cc1 | 14.6% |
| Clc1cccc(Cl)c1C(Nc1nncs1)Nc1nncs1 | -3.96% |
| N#CC(C#N)=NNc1ccc2cn[nH]c2c1 | -4.08% |
| Cc1cc2c(SCc3ccccc3Cl)nc(N)nc2nc1C | -7.31% |
| CC1(C)OCC(C2OC(On3nnc4ccc(Cl)cc43)C3OC(C)(C)OC23)O1 (stereo not given) | 12.7% |
| Nc1ccn(C2OC(CO)C3[O][Sn]([c]4ccccc4)([c]4ccccc4)[O]C32)c(=O)n1 (stereo not given) | 9.47% |
| Nc1nc(N)nc(CCCCc2nc(N)nc(N)n2)n1 | 8.11% |
| O=C(O)C=CC(=O)Nc1cccc2c1-c1ccccc1C2=O | -8.93% |
| C[N+](C)(C)CC(=O)NN=Cc1c(O)ccc2ccccc12 | -4.06% |
| Cc1cc(C)nc(SCCc2cccc[n+]2C)n1 | 71.5% (active) |
| O=C(O)CCC(=O)Nc1ccc2ccccc2c1 | 10% |

| SMILES | hERG blockade |
| --- | --- |
| CN(C)CCCN1c2ccccc2Sc2cnccc21 | 73.5% (active) |
| N#CC(C#N)=CNCCN1CCN(C=C(C#N)C#N)CC1 | -5.6% |
| CC1CCCC2(CC[N+](C)(CCC[N+](C)(C)C)CC2)C1 (stereo not given) | 17.8% |
| Cc1cc(C(=O)CSC(=S)SC(C)(C)C)ccc1Cl | 8.12% |
| CS(=O)(=O)c1ccc(C=NNC(N)=S)cc1 | -0.277% |
| O=C(O)CC(Nc1ccccc1)C(=O)O (stereo not given) | 12.6% |
| CC(C)CSCC1OC(n2cnc3c(N)nccc32)C(O)C1O (stereo not given) | -11.9% |
| Cc1cc2cc3c(=O)[nH]c(=O)[nH]c3nc2cc1C | -26% (active) |
| CCCCNc1nc(SC)nc2nc[nH]c12 | 6.48% |
| Cc1cc2ccccc2c[n+]1CC(O)C[n+]1cc2ccccc2cc1C | 26.1% (active) |
| NCCNC(=S)S | 5.6% |
| CC1=NC(C)(COC(=O)C2(C)NC(C)(CO)CO2)COC1=O (stereo not given) | -5.89% |
| Clc1ccc2c(NCCNC3CCCCC3)ccnc2c1 | 63.2% (active) |
| CN(C)Cc1nsc(N(C)C)n1 | 2.33% |
| O=C(O)c1ccccc1-c1ccccc1C(=O)Nc1ccc2c(c1)Cc1cc(F)ccc1-2 | -4.28% |
| O=C(O)CSc1nc2ccccc2[nH]1 | -15.3% |
| O=[N+]([O-])c1ccc2c(N=Nc3ccc4ccccc4c3O)c(O)cc(S(=O)(=O)O)c2c1 | 23.1% (active) |
| c1ccc(CSc2nnc3c4ccccc4c4ccccc4c3n2)cc1 | -3.1% |
| COc1ccc(C[N+](C)(C)N)cc1OC | -25.5% (active) |
| CC1=NN(c2ccc(S(=O)(=O)O)cc2)C(=O)C1=Cc1ccc(Cl)cc1 | 41% (active) |
| C=CCSc1nc2c(N)ncnc2n1C1OC(CO)C(O)C1O (stereo not given) | -7.69% |
| Cc1ccc(C)c(C(=N)c2ccccc2Cc2ccccc2)c1 | -12.5% |
| Nc1c(S(N)(=O)=O)cc(S(N)(=O)=O)cc1S(N)(=O)=O | 11.4% |
| O=C(O)c1ccc(S(=O)(=O)N=Nc2c(O)[nH]c3ccccc23)cc1 | -4.01% |
| CN1CCCC(C(=O)OCC(=O)C2(O)CCC3C4CCC5=CC(=O)CCC5(C)C4C(O)CC32C)C1 (stereo not given) | 25.6% (active) |
| O=C(O)CCn1cnc2c(=S)nc[nH]c21 | -35.8% (active) |
| NC1(C(=O)O)CCCC1C(=O)O (stereo not given) | -13.4% |

| SMILES | hERG blockade |
| --- | --- |
| O=c1ccc(-c2ccccc2)n[nH]1 | 17.2% |
| c1ccc2c(CN3CCN(Cc4c[nH]c5ccccc45)CC3)c[nH]c2c1 | -0.497% |
| O=C1c2ccccc2-c2ccc(NC(=O)C3CCCCC3C(=O)O)cc21 (stereo not given) | 1.13% |
| CN(C)S(=O)(=O)c1nc(Cl)c2[nH]cnc2n1 | -2.43% |
| CC[N+](C)(CC)CCN1C(=O)c2ccccc2S1(=O)=O | -0.137% |
| NS(=O)(=O)c1ccc(N=C2C(=O)Nc3ccccc32)cc1 | -20.3% (active) |
| CC1CC(C)(C)CC(OCCN2CCCCC2)(c2ccccc2)C1 (stereo not given) | 21.3% (active) |
| CC1CC2C3CCC4=CC(=O)C=CC4(C)C3(Cl)C(Cl)CC2(C)C1(O)C(=O)COP(=O)(O)O (stereo not given) | 10.3% |
| Cc1ccc(S(=O)(=O)NC(CN)C(=O)O)cc1 (stereo not given) | 4.41% |
| N#CC(=CNc1ccccn1)C(=O)C1CC1 | 0.609% |
| CNc1ncnc(Sc2nc(N)nc3nc[nH]c23)c1[N+](=O)[O-] | -10.6% |
| Cc1ccc(C(O)c2cnc(C)n2Cc2ccccc2)cc1 (stereo not given) | 0.183% |
| Oc1ccc(Cl)cc1Cc1cc(Cl)cc(Cc2cc(Cl)ccc2O)c1O | 20.3% (active) |
| O=C(c1no[n+]([O-])c1C(=O)c1csc2ccccc12)c1csc2ccccc12 | 18.4% |
| O=C(O)c1ccc(NC(c2ccccc2)c2ccc3cccnc3c2O)cc1 (stereo not given) | -7.8% |
| CC(C)(SCc1ccccc1)C(N)C(=O)O (stereo not given) | 2.47% |
| S=C(S)NCCCn1ccnc1 | -3.79% |
| N=c1ncn(CC=Cc2ccccc2)c2nc[nH]c12 | 15.2% |
| COC(NC(N)=O)C(=O)O (stereo not given) | 6.05% |
| N#CC(=NCCO)C1=C(O)c2ccccc2C1=O | -3.02% |
| N#CCCSC(=S)C1CCCC1=N (stereo not given) | 14.7% |
| O=C(O)c1ccc(C(=O)c2ccccc2C(=O)O)cc1C(=O)O | 1.52% |
| CN1CCc2ccccc2C1Cc1ccccc1NC(=O)c1sc2ccccc2c1Cl (stereo not given) | 23.1% (active) |
| Cc1cc2c(=O)[nH]c(N)nc2nc1C | -6.54% |
| Nc1n[nH]c2ccccc12 | 0.624% |
| CC12CC(=O)C3C(CCC4=CC(=O)CCC43C)C1CC=C2CC(=O)O (stereo not given) | -16.4% |
| O=C(CSc1nc2ccccc2s1)c1sc2sc3ccccc3[n+]2c1O | 1.71% |

| SMILES | hERG blockade |
| --- | --- |
| O=C(O)c1cc(C(=O)C(=O)c2cc(C(=O)O)c(O)c3ccccc23)c2ccccc2c1O | 18.7% |
| Oc1c(C(O)(c2ccccc2)c2ccc3ccccc3c2O)ccc2ccccc12 | 50.7% (active) |
| COc1ccc(Cc2ccccc2C(=O)O)c2ccccc12 | -3.19% |
| COc1ccc2c(Cl)cc(NC(=S)Nc3ccccc3)nc2c1 | -8.81% |
| OC(COc1ccc(Cl)cc1Cl)CN1CCCC1 (stereo not given) | 17.2% |
| O=c1oc2ccccc2c(O)c1C=Nc1nc(-c2ccc(O)c(O)c2)cs1 | -3.45% |
| O=C(O)c1c(Cl)c(Cl)c(Cl)c(Cl)c1C(=O)Nc1ccc2cn[nH]c2c1 | 9.23% |
| CC(C)(C)NCC(O)c1ccc(O)c(CO)n1 (stereo not given) | -0.947% |
| O=C(O)Cc1c[nH]c2ccc(F)cc12 | -3.11% |
| CN(CCO)Cc1ncccc1O | -0.376% |
| CN(C)CCC(=O)C1(O)CCC2C3CC=C4CC(O)CCC4(C)C3CCC21C (stereo not given) | 2.46% |
| CN1CCC(CN2c3ccccc3Sc3ccccc32)C1 (stereo not given) | 42.9% (active) |
| CCN(CC)CCN1C(=O)c2cccc3cc(N)cc(c23)C1=O | -2.82% |
| Cc1ccc(S(=O)(=O)Nc2cc(=O)[nH]c3c2CCC3)cc1 | 15.4% |
| O=C(O)CCC(=O)c1ccc[nH]1 | 1.12% |
| CCCC(Sc1nc(N)nc2nc[nH]c12)C(=O)O (stereo not given) | 2.81% |
| CC(CNC(N)=O)NC(N)=O (stereo not given) | 2.5% |
| Cc1cc(C(C)(C)C)c(OCCCN2CCOCC2)c(C(C)(C)C)c1 | 20.8% (active) |
| COc1cc(NCCC(=O)O)c2ncccc2c1 | 11.9% |
| N=C(N)SCc1cccc2c(=O)cc(-c3ccccc3)oc12 | 44.3% (active) |
| Cc1sc2ccccc2[n+]1CCC(=O)O | -12.2% |
| O=S(=O)(O)C(CO)c1ccccc1 (stereo not given) (tested in a mixture with another compound) | 13.2% |
| CC(=O)Nc1ccc(Cc2ccc3[nH]c(=O)cc(C)c3c2)cc1 | 0.318% |
| c1ccc(CCCNc2nnnc3ccccc23)cc1 | 3.75% |

— PubChem BioAssay AID376 (PDSP, 2006)
